Source: PubChem
This is a sample that favours compounds with a hit; in the whole collection about 8.1% have one here.
ClpP mod = qHTS Assay for Activators of ClpP; 340,000 compounds, 1.9% hits; Potency, µM (doses to about 57.5 µM); ATP-dependent Clp protease proteolytic subunit (Bacillus subtilis (strain 168)), P80244; purified B. subtilis ClpP, FRET peptide cleavage, 20 min; active = well fitted falling curve with a large enough effect; inconclusive = small, poorly fitted or top-dose-only effect; inactive = no such curve, though single readings can be large or run the other way; note: the source files actives as falling curves though it sought activators and does not explain the sign; nearly all actives have a fitted effect of over 65% in size
Target sequence (P80244 whole entry, looked up): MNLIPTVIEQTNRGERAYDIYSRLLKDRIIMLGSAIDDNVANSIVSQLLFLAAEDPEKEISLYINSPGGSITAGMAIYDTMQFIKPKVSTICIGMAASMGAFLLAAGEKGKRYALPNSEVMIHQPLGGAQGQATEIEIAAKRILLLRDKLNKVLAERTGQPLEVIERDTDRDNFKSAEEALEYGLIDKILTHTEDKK
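FRET quenching reversal measured ClpP activation: 10 microg/mL B. subtilis ClpP at pH 8 with the FRET-FV decapeptide, read at 430 nm after 320 nm excitation. The 20-min minus 0-min signal was scaled between DMSO/no-enzyme wells and ADEP (5.8 microM final).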
VP16 counter = VP16 counterscreen qHTS for inhibitors of ROR gamma transcriptional activity. Drosophila S2 Gal4-VP16 UAS-luciferase, luminescence, 20 h. Potency, µM (top dose mostly 53.6 µM), actives largely listed as inhibitors. 310,000 compounds, 3.5% hits. AID 2546, 2010;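 note: Gal4-VP16 expression switched on by copper sulfate through the metallothionein promoter; nearly all actives have a fitted effect of over 50% in size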
Epigenetic reg = Quantitative High-Throughput Screen for Regulators of Epigenetic Control. Potency, µM (top dose mostly 53.9 µM), actives largely listed as activators. AID 1865, 2009. murine LDR cells, GFP reporter derepression, 30 h. 280,000 compounds, 0.2% hits; note: nearly all actives have a fitted effect of over 60% in size
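Murine LDR cells carrying a silenced, genomically integrated CMV-driven GFP reporter were exposed to compound for 30 hours at 37 C. After PBS washes, GFP-positive cells (20–120 um objects) were counted by laser-scanning microplate cytometry.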
Sfp inh = qHTS Assay for Inhibitors of Bacillus subtilis Sfp phosphopantetheinyl transferase (PPTase). Biochemical Sfp PPTase activity, qHTS. 4'-phosphopantetheinyl transferase ffp (Bacillus subtilis), Q9F4F7. Potency, µM, actives largely listed as inhibitors. 310,000 compounds, 3.5% hits;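 note: the enzyme is Sfp with the accession as filed and its product quenches rhodamine fluorescence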
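Buffer: 50 mM Hepes-Na pH 7.6, 10 mM MgCl2, 0.01% Nonidet P-40, 0.01% BSA. Enzyme 15 nM, pre-exposed to compound 15 min; substrates then added and fluorescence change tracked over 30 min.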
RORgamma inh = qHTS for inhibitors of ROR gamma transcriptional activity. Nuclear receptor ROR-gamma (Mus musculus), P51450. Drosophila S2 Gal4-RORgamma UAS-luciferase reporter, 20 h. Potency, µM (doses to about 53.6 µM), actives largely listed as inhibitors. 310,000 compounds, 5.4% hits; note: nearly all actives have a fitted effect of over 60% in size
Target sequence (P51450 whole entry, looked up, the tested form may be a part): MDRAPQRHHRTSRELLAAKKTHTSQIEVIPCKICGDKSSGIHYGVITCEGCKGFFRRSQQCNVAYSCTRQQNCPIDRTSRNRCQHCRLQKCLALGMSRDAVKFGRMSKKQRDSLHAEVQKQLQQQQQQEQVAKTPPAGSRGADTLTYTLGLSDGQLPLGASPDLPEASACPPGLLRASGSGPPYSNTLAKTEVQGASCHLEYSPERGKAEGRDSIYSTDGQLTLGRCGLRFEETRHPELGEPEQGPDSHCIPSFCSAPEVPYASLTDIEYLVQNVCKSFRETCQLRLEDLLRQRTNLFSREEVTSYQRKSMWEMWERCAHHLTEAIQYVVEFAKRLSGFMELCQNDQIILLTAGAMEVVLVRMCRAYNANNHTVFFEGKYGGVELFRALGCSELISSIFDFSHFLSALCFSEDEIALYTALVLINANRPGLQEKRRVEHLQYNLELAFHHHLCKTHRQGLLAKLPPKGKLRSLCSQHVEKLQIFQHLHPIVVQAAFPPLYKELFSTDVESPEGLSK
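Stably transfected Drosophila Schneider cells are the test system, with ROR gamma fused to Gal4 and luciferase under UAS control; luminescence is read after 20 hr of 700 uM copper sulfate induction at ambient temperature.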
PINK1 modulator = A Quantitative High throughput Screen to Identify Chemical Modulators of PINK1 Expression. PINK1 immunofluorescence, high-content cytometry, 24 h. Potency, µM (titrated, usually from 76.6 µM), usual class: activators. 410,000 compounds, 0.2% hits. AID 624263, 2012; active = well fitted activation curve with a large enough effect; inconclusive = small, poorly fitted or top-dose-only effect; cell line not stated here; note: nearly all actives have a fitted effect of over 65% in size
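A stable cell line was treated with compounds at 5 concentrations for 24 hours, with CCCP as control. PINK1 levels and mitochondrial localization were measured by immunofluorescence with mitochondrial, cell and nuclear markers after fixation, read by laser-scanning cytometry.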
Numbers stand for hits; [ ] = remark or other dose. Unless noted, calls come from the whole dose curve; as a rule, active = well fitted curve in the direction sought with a large enough effect; inconclusive = small, poorly fitted or top-dose-only effect, or another doubt; inactive = no such curve, though single readings can be large; an effect the other way counts as inactive or inconclusive.

`CCCSCCCNC(=O)c1ccc(Cn2c(=O)c3cccn3c3cccnc32)cc1` gave ClpP mod inactive, Epigenetic reg inconclusive and PINK1 modulator inactive.
Screening O=S(=O)(O)CC(S)CS (stereo not drawn) returned VP16 counter inactive, Sfp inh 2.8µM and RORgamma inh inactive.
COC(=O)c1c(-c2ccc(C(C)(C)C)cc2)csc1NC(=O)C1C2CCC(O2)C1C(=O)O (stereo not drawn) was read as ClpP mod inactive, VP16 counter inactive, Epigenetic reg inactive, Sfp inh 11µM, RORgamma inh inconclusive and PINK1 modulator inactive.
COc1ccc(-c2cc(N)n(S(=O)(=O)c3c(F)c(F)c(F)c(F)c3F)n2)cc1OC was read as ClpP mod inactive, VP16 counter 7.1µM, Epigenetic reg inconclusive, Sfp inh inactive, RORgamma inh inconclusive and PINK1 modulator inconclusive.
Screening COc1ccc(-c2cc(C(=O)N/N=C/c3sccc3C)c3ccccc3n2)c(OC)c1 returned ClpP mod inactive, VP16 counter inconclusive, Epigenetic reg inactive, Sfp inh inactive, RORgamma inh 4.5µM and PINK1 modulator inactive.
Screening [O-]/C(=C(\C(=S)Nc1ccc(SC(F)F)cc1)[n+]1cccc(CO)c1)c1ccc(Cl)s1 returned VP16 counter inactive, Epigenetic reg inactive, Sfp inh inconclusive, RORgamma inh inconclusive and PINK1 modulator inactive.
Screening O=C(NC(=S)Nc1ccc(Cl)cn1)c1cccs1 returned ClpP mod inactive, VP16 counter 1µM, Epigenetic reg inactive, Sfp inh inactive, RORgamma inh inconclusive and PINK1 modulator inactive.
CC(C)(C)NNC(=S)Nc1cccc(C(F)(F)F)c1 was read as VP16 counter 3.2µM, Epigenetic reg inconclusive, Sfp inh inactive, RORgamma inh 1µM and PINK1 modulator inactive.
For O=c1c2ccc(Cl)cc2nc(-c2cccc(C(F)(F)F)c2)n1O the results were ClpP mod inactive, VP16 counter 3.5µM, Epigenetic reg inactive, Sfp inh inactive, RORgamma inh 7.1µM and PINK1 modulator inactive.
COc1cc(N(C)C)c(OC)cc1/C=C/c1ccnc2ccccc12 was read as ClpP mod inactive and PINK1 modulator inactive.
`Cc1ccc(C(=O)CSC2=C(C#N)C(c3ccco3)C3=C(CCCC3=O)N2)cc1` (stereo not drawn) gave ClpP mod inactive, VP16 counter inactive, Epigenetic reg inactive, Sfp inh inactive, RORgamma inh inactive and PINK1 modulator inactive.
For CCn1ncc(NC(=S)Nc2ccc3c(c2)OCO3)c1C(N)=O the results were VP16 counter inactive, Epigenetic reg inactive, Sfp inh 56.2µM, RORgamma inh inactive and PINK1 modulator inactive.
For CC(C)CC(=O)Nc1ccc(-c2cn3ccsc3n2)cc1 the results were ClpP mod inactive, VP16 counter inconclusive, Epigenetic reg inactive, Sfp inh inactive, RORgamma inh inconclusive and PINK1 modulator inactive.
For CN=c1scc(-c2cccs2)n1/N=C/c1ccccc1O the results were ClpP mod inactive, VP16 counter inactive, Epigenetic reg inactive, Sfp inh inactive, RORgamma inh inactive[10 µM] and PINK1 modulator inactive.
Screening Cc1ccc(NC(=S)N2CCN(CCN3C(=O)c4cccc5cccc(c45)C3=O)CC2)cc1 returned ClpP mod inactive, VP16 counter inconclusive, Epigenetic reg inactive, Sfp inh inactive, RORgamma inh 7.1µM and PINK1 modulator inactive.
O=C(CSc1ccccc1C(=O)N1CCCCC1)NCC1CCCCC1 was read as ClpP mod inactive, VP16 counter inactive, Sfp inh inactive, RORgamma inh 2.51µM and PINK1 modulator inactive.
`COc1cc2[nH]c(=O)n(CCCC(=O)NCc3ccccc3)c(=O)c2cc1OC` gave ClpP mod inactive, Epigenetic reg inactive and PINK1 modulator inactive.
For COc1ccc(-c2nc3ncnn3cc2C)cc1F the results were ClpP mod inactive, VP16 counter inactive, Epigenetic reg inactive, Sfp inh inactive, RORgamma inh inactive and PINK1 modulator inactive.
`CCC1(C2CCN(C(=O)c3cc(F)ccc3F)CC2)NC(=O)N(CCc2scnc2C)C1=O` (stereo not drawn) gave PINK1 modulator inactive.
CCCc1cc(C(=O)Nc2sc(C)c(CC)c2C#N)no1 was read as ClpP mod inactive, VP16 counter inconclusive, Epigenetic reg inactive, Sfp inh 56µM, RORgamma inh inconclusive and PINK1 modulator inactive.
For CCc1ccc(OCc2cc(=O)n3c4c(sc3n2)CCCC4)cc1 the results were ClpP mod inactive, Epigenetic reg inactive and PINK1 modulator inactive.
`COc1cc2ccccc2cc1C(=O)Nc1sc2c(c1C(N)=O)CCN(C(C)C)C2` gave VP16 counter 18µM, Sfp inh inactive and RORgamma inh 13µM.
Screening COc1ccc(C(=O)Nc2ccccc2C(=O)N/N=C/c2cccc3ccccc23)cc1 returned ClpP mod inconclusive, VP16 counter 0.794µM, Epigenetic reg inactive, Sfp inh inactive, RORgamma inh 1µM and PINK1 modulator inactive.
Screening COc1cccc(N2C(=O)C(CC(=O)Nc3ccccc3)N(CCc3sccc3C)C2=O)c1 (stereo not drawn) returned ClpP mod inactive, Epigenetic reg inactive and PINK1 modulator inactive.
`COc1cc(C(=O)NCc2nc(-c3ccc(Cl)cc3)no2)cc(OC)c1OC` gave ClpP mod inactive, Epigenetic reg inactive and PINK1 modulator inactive.
`Cn1c(=O)c2c(nc(NCc3cccnc3)n2Cc2ccc(Cl)cc2)n(C)c1=O` gave ClpP mod 3.2µM, VP16 counter inactive, Epigenetic reg inactive, Sfp inh inactive, RORgamma inh inactive and PINK1 modulator inactive.
Screening Clc1ccc(-c2noc(CN(Cc3ccccn3)CC3CCCO3)n2)cc1 (stereo not drawn) returned VP16 counter inactive, Epigenetic reg inactive, Sfp inh inconclusive, RORgamma inh 4µM and PINK1 modulator inactive.
For Cc1cccc(C(=O)NC(=S)Nc2ccc(S(=O)(=O)N3CCCCC3)cc2)c1 the results were ClpP mod inactive, VP16 counter 10µM, Epigenetic reg inactive, Sfp inh inactive, RORgamma inh 14µM and PINK1 modulator inactive.
For O=C(O)Cc1sc(-c2ccccc2)nc1-c1ccc(Cl)cc1 the results were ClpP mod inactive and PINK1 modulator inactive.
